Source: PubChem
Tau FP inhib: inhibitors of human tau fibril formation; P10636; K18 P301L tau heparin fibrillization, Alexa594 FP, 6 h; Potency, µM (highest dose often 57.7 µM), for the others: at the top dose activity, negative = inhibition, actives largely listed as inhibitors; 280,000 compounds, 0.39% hits; also: nearly all actives have a fitted effect of over 55% in size
Target sequence (P10636 561-689 P618L limits assumed): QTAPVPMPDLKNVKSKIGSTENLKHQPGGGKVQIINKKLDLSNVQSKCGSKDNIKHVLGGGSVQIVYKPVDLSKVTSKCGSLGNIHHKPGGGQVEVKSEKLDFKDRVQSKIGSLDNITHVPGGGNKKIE
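Compound effects on tau fibrillization are measured by Alexa 594 fluorescence polarization (ex 555, em 632 nm). K18 P301L tau is used at 15 uM with 0.24 uM labeled tracer, and 20 uM heparin induces aggregation over 6 hr at 37 C.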
Tau fluor cs: counter-screen for tau fibril formation inhibitors. Potency, µM (highest dose often 57.7 µM), inactives show at the top dose activity change, negative = decrease. 280,000 compounds, 0.93% hits. tau K18 P301L Alexa594 fluorescence, heparin fibrillization; also: nearly all actives have a fitted effect of over 55% in size
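Human tau K18 P301L (15 uM unlabeled, 0.24 uM Alexa 594-labeled) in 100 mM sodium acetate pH 7 with 20 uM heparin, 6 hr at 37 C. ThT 30 uM added, 1 hr ambient; Alexa 594 FP and total fluorescence read at 555/632 nm.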
Tau fibril ThT: inhibitors of human tau fibril formation, thioflavin T binding; AID 1460; Potency, µM (titrated, usually from 57.4 µM), for inactives: top-dose activity, negative = inhibition, actives largely listed as inhibitors; P10636; 270,000 compounds, 2.1% hits; recombinant tau K18 P301L, heparin-induced fibrillization, ThT fluorescence; also: nearly all actives have a fitted effect of over 55% in size
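Fibril formation assay: tau K18 P301L at 15 uM with trace Alexa 594 label, heparin inducer 20 uM, pH 7 sodium acetate buffer, 37 C for 6 hr; endpoint ThT signal.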
TRb SRC2 PPI: TRbeta-SRC2 interaction inhibition; TRbeta-SRC2 peptide binding, fluorescence polarization; receptor liganded with 1 µM T3; P10828; Potency, µM (highest dose often 106 µM), for the others: at the highest dose activity change, negative = inhibition, usual class: inhibitors; AID 1469; 280,000 compounds, 0.065% hits;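 also: plate controls were bound peptide for no effect and peptide without receptor for full effect; nearly all actives have a fitted effect of over 50% in size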
Target sequence (P10828 whole entry, looked up): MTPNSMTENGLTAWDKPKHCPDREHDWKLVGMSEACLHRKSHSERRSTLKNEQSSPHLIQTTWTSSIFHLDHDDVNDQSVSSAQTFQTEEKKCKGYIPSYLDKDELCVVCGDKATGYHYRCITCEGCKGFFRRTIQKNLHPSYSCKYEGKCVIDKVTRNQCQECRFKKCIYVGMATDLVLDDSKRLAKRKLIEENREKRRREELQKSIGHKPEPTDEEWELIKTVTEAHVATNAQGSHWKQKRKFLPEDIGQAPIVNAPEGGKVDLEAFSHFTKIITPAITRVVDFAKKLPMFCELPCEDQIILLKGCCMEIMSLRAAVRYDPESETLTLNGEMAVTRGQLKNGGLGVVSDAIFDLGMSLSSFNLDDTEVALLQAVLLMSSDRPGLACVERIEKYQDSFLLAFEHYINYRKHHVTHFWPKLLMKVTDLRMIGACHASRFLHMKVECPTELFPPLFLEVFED
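Read-out is fluorescence polarization (555 nm excitation, 632 nm emission) of a Texas Red SRC2 coactivator peptide; loss of signal reflects blocked binding to human TRb ligand-binding domain in the presence of 1 uM T3.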
TR SRC2 fluor cs: alters Texas Red total fluorescence, flagging assay interference. 280,000 compounds, 0.29% hits. TRb/SRC2 Texas Red total fluorescence interference. AID 1479. Potency, µM (titrated, usually from 106 µM), inactives show at the top dose fluorescence change, negative = quenching; active = well fitted curve in either direction with a large enough effect; inconclusive = small, poorly fitted or top-dose-only effect
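Human TRb ligand-binding domain at 0.6 uM with 20 nM Texas Red SRC2 peptide in Tris buffer containing 1 uM T3 and 5% DMSO, incubated with compound 5 h at ambient temperature. Total fluorescence (555/632 nm) calculated as parallel + 2 × perpendicular.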
Starred values were filed as active, the others as inactive; [ ] = dose if it differs, or a comment. Sampled rows, rich in hits. Any-hit rate of the full collection: about 3.1%. Unless noted, calls follow the shape of the dose curve; as a rule, active = well fitted curve in the direction sought with a large enough effect; inconclusive = small, poorly fitted or top-dose-only effect, or another doubt; inactive = no such curve, though single readings can be large; an effect the other way counts as inactive or inconclusive. Unless noted, % is scaled to controls: 0 for no effect and ±100 for the full control effect; potency is read from the fitted curve at half-maximal effect.

CCOc1cc(CNC(=O)C2COc3ccccc3C2)cc(OCC)c1OCC (stereo unspecified) was read as Tau FP inhib 6%, Tau fluor cs -7%, Tau fibril ThT -6%, TRb SRC2 PPI 4% and TR SRC2 fluor cs -1%.
For O=C(CO/N=C/c1cccc([N+](=O)[O-])c1)NC1CCCCC1 the results were Tau FP inhib -3%, Tau fluor cs -10%, Tau fibril ThT -6%, TRb SRC2 PPI -10% and TR SRC2 fluor cs inconclusive.
`Cc1ccccc1OCC(=O)N/N=C/c1cccc(Oc2ccc([N+](=O)[O-])cc2[N+](=O)[O-])c1` gave Tau FP inhib -6%, Tau fluor cs 6.3µM*[quencher], Tau fibril ThT inconclusive, TRb SRC2 PPI -11% and TR SRC2 fluor cs 2%.
For CN1C(=O)/C(=C/c2cn(CC(=O)NCc3ccco3)c3ccccc23)NC1=S the results were Tau FP inhib inconclusive, Tau fluor cs inconclusive, Tau fibril ThT 13µM*, TRb SRC2 PPI 7% and TR SRC2 fluor cs -1%.
`O=C(O)C(Cc1ccccc1)N1C(=O)/C(=C/c2cccc3ccccc23)SC1=S` (stereo unspecified) gave Tau FP inhib -6%, Tau fluor cs -16%, Tau fibril ThT 20µM*, TRb SRC2 PPI 11% and TR SRC2 fluor cs -4%.
Screening CN(C)c1ccc(NC(=O)Nc2cccc(Cl)c2)cc1 returned Tau FP inhib 10%, Tau fluor cs 14µM*[quencher], Tau fibril ThT 13µM*, TRb SRC2 PPI -11% and TR SRC2 fluor cs -3%.
Screening COc1cc(/C=C2\SC(=O)N(c3ccc(O)cc3)C2=O)cc(OC)c1OC returned Tau FP inhib -8%, Tau fluor cs -17%, Tau fibril ThT -14%, TRb SRC2 PPI -2% and TR SRC2 fluor cs -3%.
For Cc1cc(Nc2ccccc2)n(-c2nc3ccccc3[nH]2)n1 the results were Tau FP inhib -14%, Tau fluor cs 25µM*[quencher], Tau fibril ThT inconclusive, TRb SRC2 PPI -7% and TR SRC2 fluor cs -4%.
Screening CCOc1ccc(NC(=O)c2c(NCc3cccs3)sc3c2CCC(C)C3)cc1 (stereo unspecified) returned Tau FP inhib 4%, Tau fluor cs -24%, Tau fibril ThT inconclusive, TRb SRC2 PPI -21% and TR SRC2 fluor cs 355µM*[quencher].
`O=C(Nc1ccc(N2CCN(c3ncccc3C(F)(F)F)CC2)nc1)c1cccs1` gave Tau FP inhib 9%, Tau fluor cs 13µM*[quencher], Tau fibril ThT 7.9µM*, TRb SRC2 PPI -1% and TR SRC2 fluor cs -4%.
COc1ccc(NC=O)c(C(=O)CCNC(C)=O)c1 was read as TRb SRC2 PPI -2% and TR SRC2 fluor cs -2%.
For Cc1nn(C)c(Oc2ccccc2)c1/C=N/OCc1ccc(C(=O)OC(C)(C)C)cc1 the results were TRb SRC2 PPI -5%[201 µM] and TR SRC2 fluor cs -1%[201 µM].
Screening CCOC(=O)c1cc2n(c1/N=C/N(C)C)-c1ccccc1C2=O returned Tau FP inhib 25µM*, Tau fluor cs inconclusive, Tau fibril ThT 25µM*, TRb SRC2 PPI 6% and TR SRC2 fluor cs 1%.
For COc1ccc(/C=C2\SC(c3ccc(C)cc3)=NC2=O)cc1OC the results were Tau FP inhib inconclusive, Tau fluor cs inconclusive, Tau fibril ThT 11µM*, TRb SRC2 PPI -1% and TR SRC2 fluor cs -3%.
Screening Cc1ccc(CN(Cc2ccco2)C(=O)COc2cccc(C)c2C)o1 returned Tau FP inhib 3%, Tau fluor cs 4%, Tau fibril ThT 1%, TRb SRC2 PPI 0% and TR SRC2 fluor cs -1%.
For O=C(/C=C/NNC(=O)c1ccc(Cl)cc1)c1ccccc1 the results were Tau FP inhib -1%, Tau fluor cs -13%, Tau fibril ThT 22µM*, TRb SRC2 PPI 3% and TR SRC2 fluor cs 0%.
Screening Cc1ccc(NC(=O)CSc2nnc(C)c(=O)[nH]2)cc1C returned Tau FP inhib -10%, Tau fluor cs -13%, Tau fibril ThT -4%, TRb SRC2 PPI -3% and TR SRC2 fluor cs 3%.
Screening O=C1CCCC/C1=C\Nc1ccc(O)cc1 returned Tau FP inhib inconclusive, Tau fluor cs inconclusive, Tau fibril ThT 16µM*, TRb SRC2 PPI 45µM* and TR SRC2 fluor cs inconclusive.
Screening NS(=O)(=O)c1ccc(Nc2ccccc2)c([N+](=O)[O-])c1 returned Tau FP inhib 2%, Tau fluor cs -10%, Tau fibril ThT inconclusive, TRb SRC2 PPI -2% and TR SRC2 fluor cs 0%.
CCCCCc1nn2cc(-c3ccccc3)nc2s1 was read as Tau FP inhib -2%, Tau fluor cs -7%, Tau fibril ThT inconclusive, TRb SRC2 PPI -2% and TR SRC2 fluor cs -1%.
`CCS(=O)(=O)N1CCc2cc(C(=O)NCc3ccccc3Cl)ccc21` gave Tau FP inhib 1%, Tau fluor cs -4%, Tau fibril ThT -9%, TRb SRC2 PPI -7% and TR SRC2 fluor cs -1%.
`O=C(COC(=O)c1c(F)cccc1F)c1ccc[nH]1` gave Tau FP inhib 1%, Tau fluor cs -8%, Tau fibril ThT -3%, TRb SRC2 PPI 14µM* and TR SRC2 fluor cs 16µM*[fluorescent].
For C/C(C/C(C)=C1/SC(=S)NC1=O)=C1\SC(=S)NC1=O the results were Tau FP inhib -1%, Tau fluor cs -25%, Tau fibril ThT 16µM*, TRb SRC2 PPI 6% and TR SRC2 fluor cs -1%.
`COc1ccc(-n2nc([N+](=O)[O-])c(=NCCC3=CCCCC3)n2O)cc1` gave Tau FP inhib 15%, Tau fluor cs inconclusive, Tau fibril ThT 7.9µM*, TRb SRC2 PPI 0% and TR SRC2 fluor cs -1%.
For CC(C)(C)c1cc(C(C)(C)C)c(O)c(C(C)(C)C)c1 the results were TRb SRC2 PPI 3%[201 µM] and TR SRC2 fluor cs 3%[201 µM].
For Cc1ccc(S(=O)(=O)N=C=O)cc1 the results were TRb SRC2 PPI -1%[201 µM] and TR SRC2 fluor cs -2%[201 µM].
`CCN(C(=O)CSc1nnc(-c2cc(OC)c(OC)c(OC)c2)o1)c1ccccc1` gave Tau FP inhib 1%, Tau fluor cs -20%, Tau fibril ThT inconclusive, TRb SRC2 PPI 4% and TR SRC2 fluor cs -7%.
For O=C1C(Cl)=C(Nc2ccccc2O)C(=O)N1CCc1ccccc1 the results were Tau FP inhib inconclusive, Tau fluor cs inconclusive, Tau fibril ThT 10µM*, TRb SRC2 PPI 2% and TR SRC2 fluor cs -2%.
`Cc1ccc(S(=O)(=O)ON2C(=O)c3ccccc3C2=O)c(C)c1` gave Tau FP inhib inconclusive, Tau fluor cs -21%, Tau fibril ThT 18µM*, TRb SRC2 PPI 5% and TR SRC2 fluor cs -4%.
